KCNQ2 block: rat KCNQ2 potassium channel inhibitors, primary screen, cell-based, CHO-K1, FluxOR thallium flux, B-score; 310,000 compounds, 1.1% hits; Potassium voltage-gated channel subfamily KQT member 2 (Rattus norvegicus), O88943; B-score at 10 µM; AID 2156, 2009; 20 min; active compounds read low;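 active = fluorescence ratio B-score at most minus 3 library SDs, with starting brightness B-score within 2 library SDs, cut at about -5.5 in these data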
KCNQ2 enhance: potentiators of rat KCNQ2 potassium channel | B-score at 10 µM | CHO-K1 KCNQ2, FluxOR thallium flux fluorescence; active compounds read high | 310,000 compounds, 0.54% hits | Potassium voltage-gated channel subfamily KQT member 2 (Rattus norvegicus), O88943;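 active = fluorescence ratio B-score at least 3 SD of library B-scores, with initial fluorescence B-score within 3 of them, cut at about 5.3 in these data; same plate scores as AID 2156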;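 note: B-score of peak minus minimum over baseline fluorescence ratio after K+ and Tl+ stimulus; positive B-score means potentiation of KCNQ2 with more thallium influx and brighter signal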
Kir21 conf inh: mouse Kir2.1 channel blockers, retest, confirmation, cell-based, FluxOR thallium flux, duplicate. shares compounds with KCNQ2 enhance. Kir2.1-expressing cells, FluxOR thallium flux fluorescence; active compounds read low. Tl flux remaining, % of negative control (active compounds read low), % at 10 µM. 2,300 compounds, 41% hits. AID 2032, 2009;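 active = Primary-screen hit whose thallium flux fell at least 3 control SD below untreated wells in both duplicates, with normal baseline fluorescence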;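 note: 0% = blank wells without stimulus and 100% = stimulated no-compound controls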
HEK293 ctr: counter-screen for Kir2.1 inhibitors: effect in parental HEK293 cells; shares compounds with KCNQ2 enhance; FluxOR thallium flux fluorescence; 0% = unstimulated blank wells; FluxOR signal as % of negative control (100 = no effect), % at 10 µM; 2,300 compounds, 19% hits;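 active = dye signal at least 3 control SD above or below untreated wells in both duplicates, raw fluorescence within 3, either direction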;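 note: percent is based on the flux ratio of peak minus minimum fluorescence over baseline F0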
CHO-K1 Tl ctr: nonspecific thallium flux increase in parental CHO-K1, confirmation, counter-screen for KCNQ2 potentiator project, cell-based, FluxOR thallium flux, duplicate | shares compounds with KCNQ2 enhance | parental CHO-K1 cells, FluxOR thallium flux fluorescence; zero = vehicle mean+3SD, 100% = vehicle-minus-blank window | activity increase over 3SD of controls, % at 10 µM | 1,200 compounds, 43% hits | AID 2282, 2010;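 active = signal rise of at least 3 SD above the untreated control mean, in both duplicate wells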;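 note: counter screen of KCNQ2 potentiator hits so any rise reflects channel-independent effects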
KCNQ1 pot spec: human KCNQ1 channel potentiation off-target, confirmation, selectivity assay for KCNQ2 potentiator project, cell-based, CHO, FluxOR thallium flux. shares compounds with KCNQ2 enhance. CHO KCNQ1 stable, FluxOR thallium flux fluorescence; beyond 3SD, as % of vehicle-control signal. activation over 3SD threshold, % at 10 µM. 1,200 compounds, 28% hits. AID 2283, 2010;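 active = fluorescence ratio rise of at least 3 SD of vehicle wells above their mean, in both replicate wells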;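 note: 0% = vehicle mean plus 3 SD and 100% = vehicle minus unstimulated blank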
Target sequence (P51787 whole entry, looked up): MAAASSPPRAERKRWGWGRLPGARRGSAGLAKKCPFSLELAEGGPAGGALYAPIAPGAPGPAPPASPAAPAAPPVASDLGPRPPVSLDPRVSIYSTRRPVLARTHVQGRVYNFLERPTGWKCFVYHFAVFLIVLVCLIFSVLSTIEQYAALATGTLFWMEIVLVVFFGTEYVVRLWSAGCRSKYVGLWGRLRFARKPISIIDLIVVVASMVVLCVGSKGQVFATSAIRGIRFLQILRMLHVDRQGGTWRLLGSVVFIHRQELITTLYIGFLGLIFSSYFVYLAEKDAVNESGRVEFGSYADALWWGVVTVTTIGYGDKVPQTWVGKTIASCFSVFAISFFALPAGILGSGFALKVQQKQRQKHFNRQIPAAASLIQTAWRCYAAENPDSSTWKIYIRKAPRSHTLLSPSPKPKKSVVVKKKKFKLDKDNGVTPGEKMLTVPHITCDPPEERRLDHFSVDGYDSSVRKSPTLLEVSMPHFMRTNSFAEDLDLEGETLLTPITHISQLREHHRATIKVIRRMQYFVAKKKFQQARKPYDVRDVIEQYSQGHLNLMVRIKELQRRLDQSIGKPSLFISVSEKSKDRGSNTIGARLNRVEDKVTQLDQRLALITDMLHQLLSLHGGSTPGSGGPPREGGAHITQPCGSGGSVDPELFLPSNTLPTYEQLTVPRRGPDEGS
KCNQ2 pot confirm: rat KCNQ2 channel potentiators, confirmation, cell-based, CHO, FluxOR thallium flux, duplicate; shares compounds with KCNQ2 enhance; CHO-KCNQ2 cells, FluxOR thallium flux fluorescence; potentiation, less the hit threshold, % at 10 µM; 1,200 compounds, 68% hits; AID 2287, 2010;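 active = fluorescence ratio rising 3 SD or more over the vehicle control mean in both replicates, plus primary screen hit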;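 note: peak minus minimum thallium fluorescence divided by baseline after K/Tl stimulus; 0% = vehicle mean plus 3 SD and 100% = vehicle minus unstimulated blank difference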
Kir21 spec: mouse Kir2.1 channel activation off-target, confirmation, selectivity assay for KCNQ2 potentiator project, cell-based, HEK293, FluxOR thallium flux; shares compounds with KCNQ2 enhance; HEK293 Kir2.1, FluxOR thallium flux fluorescence; activity over 3SD threshold, % at 10 µM; 1,200 compounds, 2% hits; AID 2345, 2010;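 active = fluorescence ratio rise of at least 3 SD above the vehicle-control mean, seen in both replicates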;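 note: 0% = vehicle mean plus 3 SD and 100% = vehicle minus no-stimulus blank window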
KCNQ2 W236L MoA: potentiators of retigabine-insensitive KCNQ2 W236L, mechanism study for KCNQ2 potentiator project, cell-based, rat KCNQ2 W236L, CHO, automated patch clamp; shares compounds with KCNQ2 enhance; automated patch clamp current; current increase over 3SD of negative controls (%), active compounds read high, % at 25 µM; 940 compounds, 10% hits; AID 2558, 2010;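 active = current increase at least 3 SD of the untreated controls above them in both duplicate recordings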
Starred values were filed as active, the others as inactive; i = inactive; . = no result given. A selection: hits, their analogues and other compounds. The true share with any hit is near 1.6%.

SMILES | KCNQ2 block | KCNQ2 enhance | Kir21 conf inh | HEK293 ctr | others
CCONc1ncnc2nonc12 | i | 0.41 | . | .
Clc1ccc2nc(C3CCN(Cc4ccccc4)CC3)[nH]c2c1 | i | . | 41%* | i
O=C(N/N=C/c1ccc(COc2ccc(Br)cc2)o1)c1ccc2c(c1)OCO2 | i | 5.7* | i | i | CHO-K1 Tl ctr=-5;KCNQ1 pot spec=-28;KCNQ2 pot confirm=-11;Kir21 spec=-29
Cc1nc(N2CCN(Cc3ccc4c(c3)OCO4)CC2)nc2c1C(=O)CC(c1ccco1)C2 (stereo not drawn) | i | . | . | .
NC(=NCc1ccco1)NC(=O)c1ccc(Cl)cc1 | i | 7* | i | i | CHO-K1 Tl ctr=2.6*;KCNQ1 pot spec=-22;KCNQ2 pot confirm=51*;Kir21 spec=-49;KCNQ2 W236L MoA=i
OC(CNCc1ccc(F)cc1)(c1ccccc1)c1ccc(F)cc1 (stereo not drawn) | i | . | i | i
COc1ccc(CNS(=O)(=O)c2c(C)[nH]c(C)c2C(=O)N2CCCC2)cc1 | i | . | . | .
CC1(C)C(=O)OC(c2c3ccccc3cc3ccccc23)C(C)(C)C1=O (stereo not drawn) | i | 6.2* | i | i | CHO-K1 Tl ctr=12*;KCNQ1 pot spec=90*;KCNQ2 pot confirm=-6;Kir21 spec=-31
COc1ccc(OCC(=O)N2CCN(c3nnc(-c4ccc(C)cc4)c4ccccc34)CC2)cc1 | i | . | . | .
Fc1ccccc1-c1nc(-c2ccc(Br)o2)no1 | i | . | . | .
CC(C)(C)OC(=O)N1CCC[C@H]1c1nnc(SCc2c(Cl)cccc2Cl)o1 | i | . | . | .
COc1ccc(CCNC(=O)CSc2ccccn2)cc1OC | i | 0.58 | . | .
CCOC(=O)C1=C(COC(=O)/C=C/c2cc(OC)c(OC)c(OC)c2)NC(=O)NC1C (stereo not drawn) | i | 0.42 | . | .
O=C(c1ccc(OC2CCN(CCc3ccccc3)CC2)cc1)N1CCC(CO)CC1 | i | . | . | .
O=C(CSc1nc2ccccc2s1)NC1CCCc2ccccc21 (stereo not drawn) | i | . | . | .
Cc1cc(Br)ccc1OCC(=O)NNC(=O)Cc1ccccc1 | i | 0.69 | . | .
CCn1cc(/C=N/NC(=O)c2ccc3c(c2)OCO3)c(C)n1 | i | 6.3* | i | i | CHO-K1 Tl ctr=-12;KCNQ1 pot spec=-25;KCNQ2 pot confirm=-20;Kir21 spec=-39
Nc1ccc(C(=O)N2CCN(S(=O)(=O)c3ccc(Br)cc3)CC2)cc1[N+](=O)[O-] | i | . | . | .
CCOc1cc(CNc2ccc(N(C)C)cc2)cc(Br)c1OCC(=O)NC(C)(C)C | i | . | . | .
COc1ccc(CNC(=O)CN2CCN(c3ccccc3O)CC2)cc1OC | i | 0.4 | . | .
CCc1cc(-c2n[nH]c(C)c2-c2nc(C)cs2)c(O)cc1OC | i | 2.6 | 37%* | i
CCOC(=O)c1cc(S(=O)(=O)Nc2ccc(OC)cc2OC)cn1C | i | . | . | .
O=C(O)c1ccc2nc(-c3ccco3)c(-c3ccco3)nc2c1 | i | . | . | .
O=C(c1ccccc1)c1ccc(OCCn2cnc3ccccc3c2=O)cc1 | i | 0.19 | . | .
Cc1ccc(C)c(NS(=O)(=O)c2cc(C(=O)NCCSC3CCCCC3)ccc2C)c1 | i | . | . | .
Cc1ccc(C(=O)NC(=S)N(C)C2CCCCC2)cc1 | i | 5.7* | i | 212%* | CHO-K1 Tl ctr=-37;KCNQ1 pot spec=18*;KCNQ2 pot confirm=31*;Kir21 spec=-20;KCNQ2 W236L MoA=i
